About 2,000 (36%) of roughly 5,500 compounds were called active. Another 18% or so got no clear call; they are omitted. No stated cut-off is given here; in the data, active means normalized growth mostly below about 0.91 (no sharp cut-off); inconclusive means no clear call, values can overlap the other calls; inactive means mostly above about 0.92. Some of the results follow.
Experiment: chemical genetic growth profiling, strain panel (AID 1159580);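 further: tested at 20 µM; growth read once vehicle control cultures reached saturation at 30 °C; 1 = growth at the plate median or of vehicle wells; lower values mean less growth of the strain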
Conditions: S. cerevisiae deletion strains, growth OD

Measured: normalized growth

CN(C)c1ccc(/C=C/c2ccc3ccccc3[n+]2C)cc1
inactive: locus YAR019C, strain CDC15, hits give low values 0.966 | locus YBL105C, strain PKC1, hits give low values 0.961 | locus YBR135W, strain CKS1, hits give low values 0.974 | locus YBR136W, strain MEC1, hits give low values 0.956 | locus YBR160W, strain CDC28, hits give low values 0.959 | locus YDL017W, strain CDC7, hits give low values 0.969 | locus YDL028C, strain MPS1, hits give low values 0.976 | locus YDL101C, strain DUN1, hits give low values 0.988 | locus YDL108W, strain KIN28, hits give low values 0.965 | locus YDL132W, strain cdc53, hits give low values 0.975 | locus YDL214C, strain PRR2, hits give low values 0.817 | locus YDR052C, strain DBF4, hits give low values 0.954 | locus YDR054C, strain cdc34, hits give low values 0.965 | locus YDR226W, strain ADK1, hits give low values 0.961 | locus YDR477W, strain SNF1, hits give low values 0.83 | locus YER123W, strain YCK3, hits give low values 0.799 | locus YER133W, strain GLC7, hits give low values 0.801 | locus YFL009W, strain cdc4, hits give low values 0.976 | locus YFL029C, strain CAK1, hits give low values 0.978 | locus YFR003C, strain YPI1, hits give low values 0.959 | locus YFR019W, strain FAB1, hits give low values 0.87 | locus YFR028C, strain CDC14, hits give low values 0.967 | locus YGR040W, strain KSS1, hits give low values 0.798 | locus YGR052W, strain FMP48, hits give low values 0.745 | locus YGR092W, strain DBF2, hits give low values 0.775 | locus YHR082C, strain KSP1, hits give low values 0.806 | locus YHR205W, strain SCH9, hits give low values 0.64 | locus YIL147C, strain SLN1, hits give low values 0.959 | locus YJL095W, strain BCK1, hits give low values 0.666 | locus YJL128C, strain PBS2, hits give low values 0.943 | locus YJL157C, strain FAR1, hits give low values 0.733 | locus YJR016C, strain ILV3, hits give low values 0.983 | locus YJR066W, strain TOR1 (second series), hits give low values 0.928 | locus YJR066W, strain TOR1, hits give low values 0.607 | locus YKL048C, strain ELM1, hits give low values 0.899 | locus YKL067W, strain YNK1, hits give low values 0.798 | locus YKL101W, strain HSL1, hits give low values 0.815 | locus YKL193C, strain SDS22, hits give low values 0.982 | locus YKL203C, strain TOR2, hits give low values 0.823 | locus YLR133W, strain CKI1, hits give low values 0.816 | locus YLR403W, strain SFP1, hits give low values 0.672 | locus YML070W, strain DAK1, hits give low values 0.811 | locus YMR001C, strain CDC5, hits give low values 0.978 | locus YMR205C, strain PFK2 (second series), hits give low values 0.887 | locus YMR277W, strain FCP1, hits give low values 0.976 | locus YNL006W, strain LST8, hits give low values 0.979 | locus YNL161W, strain CBK1, hits give low values 0.977 | locus YNL183C, strain NPR1, hits give low values 0.782 | locus YNL207W, strain RIO2, hits give low values 0.962 | locus YNL222W, strain SSU72, hits give low values 0.968 | locus YOL078W, strain AVO1, hits give low values 0.984 | locus YOL136C, strain PFK27, hits give low values 0.786 | locus YOR061W, strain CKA2, hits give low values 0.69 | locus YOR119C, strain RIO1, hits give low values 0.833 | locus YOR329C, strain SCD5, hits give low values 0.965 | locus YPL031C, strain PHO85, hits give low values 0.807 | locus YPL153C, strain RAD53, hits give low values 0.833 | locus YPL204W, strain HRR25, hits give low values 0.726 | locus YPL209C, strain IPL1, hits give low values 0.966 | locus YPR025C, strain CCL1, hits give low values 0.969 | locus YPR106W, strain ISR1, hits give low values 0.977 | locus YPR111W, strain DBF20, hits give low values 0.96 | strain NNK1, hits give low values 0.97 | strain TSCII, hits give low values 0.966
active: locus YHR030C, strain SLT2, hits give low values 0.532 | locus YHR079C, strain IRE1, hits give low values 0.49 | locus YLR113W, strain HOG1, hits give low values 0.677 | locus YNL020C, strain ARK1, hits give low values 0.61 | locus YNL307C, strain MCK1 (second series), hits give low values 0.589 | locus YOR231W, strain MKK1, hits give low values 0.548 | locus YPL256C, strain CLN2, hits give low values 0.626

From PubChem BioAssay AID1159580 (chemical genetic matrix, 2015)
